In the antibiotic and cytotoxicity screens of Wong et al. (2023) one finds cytotoxicity call data, which are given here for 62 molecules.

Molecules are shown by their SMILES. The campaign covered roughly 39,000 compounds. About 3,300 (8.5%) were called active. The list comes from a sample in which actives are over-represented; it also holds similar structures and randomly drawn compounds.

The subject of the assay is HepG2. The experiment in a line: cytotoxicity call (relative viability < 0.9). Particulars: 10 µM.
In the case of `O=C(C[C@@H]1CC[C@@H](NC(=O)c2cccnc2)[C@H](CO)O1)NCCN1CCCCC1`, the cytotoxicity call was “inactive”.

With `C[C@H](CO)N1C[C@H](C)[C@@H](CN(C)Cc2ccc(C(F)(F)F)cc2)OCCCC[C@H](C)Oc2ccc(NC(=O)C3CCCCC3)cc2C1=O`, the cytotoxicity call is “inactive”.

For `C[C@@H]1CN([C@H](C)CO)C(=O)c2cc(NS(=O)(=O)c3ccc(Cl)cc3)ccc2O[C@@H](C)CCCCO[C@H]1CN(C)C(=O)Nc1ccc2c(c1)OCO2`, the cytotoxicity call is “inactive”.

Take `C[C@H]1CN([C@@H](C)CO)C(=O)Cc2cc(NC(=O)Cc3cn(C)c4ccccc34)ccc2O[C@@H]1CN(C)Cc1ccc(C(=O)Nc2ccccc2N)cc1`: the cytotoxicity call was “inactive”.

As for `C[C@H](CO)N1C[C@H](C)[C@H](CN(C)Cc2ccc(Cl)c(Cl)c2)Oc2c(NC(=O)Nc3ccccc3)cccc2C1=O`, the cytotoxicity call was “inactive”.

Take `C[C@@H]1CN([C@H](C)CO)C(=O)c2cc(NC(=O)C3CCCCC3)ccc2O[C@@H](C)CCCCO[C@H]1CN(C)C(=O)C1CCCCC1`: the cytotoxicity call is “inactive”.

As for `CC(=O)On1cc(F)c(=O)[nH]c1=O`, the cytotoxicity call is “active”.

`COCC(=O)Nc1ccc2c(c1)C(=O)N(C)C[C@@H](OC)[C@H](C)CN(C(=O)Cc1ccccn1)[C@@H](C)CO2`: the cytotoxicity call was “inactive”.

Take `C=C1COC(=O)[C@@H]2[C@@H](CO)[C@@H](O)C[C@H]12`: the cytotoxicity call was “inactive”.

For `C[C@@H]1CCCCO[C@H](CN(C)Cc2ccc3c(c2)OCO3)[C@H](C)CN([C@H](C)CO)C(=O)c2cc(NC(=O)Nc3ccc(C(F)(F)F)cc3)ccc2O1`, the cytotoxicity call was “active”.

`Cc1ccc(S(=O)(=O)N(C)C[C@H]2Oc3ccc(NS(=O)(=O)c4ccc(F)cc4)cc3CC(=O)N([C@@H](C)CO)C[C@H]2C)cc1`: the cytotoxicity call is “inactive”.

`O=C(C[C@@H]1CC[C@@H](NS(=O)(=O)c2ccccc2)[C@@H](CO)O1)NCc1ccncn1`: the cytotoxicity call was “inactive”.

As for `C[C@H]1CN([C@@H](C)CO)S(=O)(=O)c2ccc(C#Cc3ccc(F)cc3)cc2O[C@@H]1CN(C)S(C)(=O)=O`, the cytotoxicity call is “active”.

With `CN(C)CC(=O)N[C@@H]1C=C[C@H](CC(=O)NCCN2CCCCC2)O[C@H]1CO`, the cytotoxicity call was “inactive”.

Turning to `COc1ccc(S(=O)(=O)N(C)C[C@@H]2Oc3ccc(NC(=O)Nc4cccc5ccccc45)cc3C(=O)N([C@H](C)CO)C[C@@H]2C)cc1`, the cytotoxicity call is “inactive”.

Take `C[C@@H]1CN([C@@H](C)CO)C(=O)Cc2cc(NC(=O)Cc3cn(C)c4ccccc34)ccc2O[C@@H]1CN(C)S(C)(=O)=O`: the cytotoxicity call is “inactive”.

For `CCN(CC)CCOC(=O)c1ccc(N)cc1.Cl`, the cytotoxicity call is “inactive”.

As for `C[C@@H]1CN([C@H](C)CO)C(=O)c2cc(NS(=O)(=O)c3cccs3)ccc2O[C@@H](C)CCCCO[C@H]1CN(C)Cc1ccc(C(F)(F)F)cc1`, the cytotoxicity call is “active”.

Consider `COC(=O)C[C@@H]1CC[C@H]2[C@@H](COC[C@@H](O)CN2S(=O)(=O)c2ccccc2C)O1`, for which the cytotoxicity call was “inactive”.

Turning to `COc1ccc(NC(=O)N(C)C[C@H]2OCCCC[C@H](C)Oc3ccc(NC(=O)Nc4ccccc4)cc3C(=O)N([C@@H](C)CO)C[C@@H]2C)cc1`, the cytotoxicity call is “inactive”.

Take `C/C=C/c1cccc(-c2nc(C(=O)NCc3cccc(OC)c3)cc3c2[C@@H](CCO)N([S@](=O)C(C)(C)C)C3)c1`: the cytotoxicity call is “inactive”.

For the molecule `C[C@@H]1CCCCO[C@@H](CN(C)Cc2ccc3c(c2)OCO3)[C@@H](C)CN([C@H](C)CO)C(=O)c2cc(NC(=O)c3ccccc3)ccc2O1`, the cytotoxicity call is “inactive”.

With `C[C@@H]1CN([C@@H](C)CO)C(=O)Cc2cc(NS(=O)(=O)c3ccc(F)cc3)ccc2O[C@@H]1CN(C)Cc1ccc(-c2ccccc2)cc1`, the cytotoxicity call is “active”.

With `CN(C)CCCN1c2ccccc2Sc2ccccc21.Cl`, the cytotoxicity call is “active”.

For `CC(C)(O)C1CCC(C)(C2C(O)CC3(C)C4CC(OC5OC(CO)C(O)C(O)C5O)C5C(C)(C)C(OC6OCC(O)C(O)C6O)CCC56CC46CCC23C)O1` (stereo not given), the cytotoxicity call is “inactive”.

As to `Cc1ccc(S(=O)(=O)Nc2ccc3c(c2)C(=O)N([C@H](C)CO)C[C@H](C)[C@@H](CN(C)CC2CCCCC2)OCCCC[C@H](C)O3)cc1`, the cytotoxicity call is “inactive”.

For the molecule `COc1ccc(NC(=O)N(C)C[C@@H]2OCCCC[C@@H](C)Oc3ccc(NC(=O)NC(C)C)cc3C(=O)N([C@@H](C)CO)C[C@H]2C)cc1`, the cytotoxicity call was “inactive”.

For `C[C@@H]1CN([C@H](C)CO)C(=O)Cc2cc(NS(=O)(=O)c3ccc(F)cc3)ccc2O[C@H]1CN(C)S(=O)(=O)c1cccs1`, the cytotoxicity call is “inactive”.

Consider `C[C@@H]1CN([C@H](C)CO)C(=O)c2cccc(NC(=O)Nc3ccc(F)cc3)c2O[C@H]1CN(C)CC1CCCCC1`, for which the cytotoxicity call is “inactive”.

In the case of `O=C(O)C1CCOCC1`, the cytotoxicity call is “inactive”.

`Cc1ccc(S(=O)(=O)N(C)C[C@H]2OCCCC[C@H](C)Oc3ccc(NS(=O)(=O)c4ccc(F)cc4)cc3C(=O)N([C@@H](C)CO)C[C@@H]2C)cc1`: the cytotoxicity call was “inactive”.

On to `O[C@@H]1Cc2ccccc2[C@H]1O`, for which the cytotoxicity call was “inactive”.

Take `C[C@@H]1CN([C@H](C)CO)C(=O)c2cc(NC(=O)Cc3ccccc3)ccc2O[C@@H](C)CCCCO[C@@H]1CN(C)C(=O)Nc1cccc2ccccc12`: the cytotoxicity call was “inactive”.

As for `Cc1ccc(S(=O)(=O)N(C)C[C@@H]2OCCCC[C@H](C)Oc3ccc(NC(=O)Nc4ccc(C(F)(F)F)cc4)cc3C(=O)N([C@H](C)CO)C[C@H]2C)cc1`, the cytotoxicity call was “inactive”.

Consider `Cc1noc(C)c1S(=O)(=O)Nc1ccc2c(c1)C(=O)N([C@H](C)CO)C[C@@H](C)[C@H](CN(C)C)OCCCC[C@@H](C)O2`, for which the cytotoxicity call is “inactive”.

For `C[C@@H]1CN([C@@H](C)CO)C(=O)c2cccc(NC(=O)c3ccncc3)c2O[C@H]1CN(C)Cc1ccc2c(c1)OCO2`, the cytotoxicity call was “inactive”.

Consider `CC(C)C(O)=C1C(=O)OC(c2ccoc2)C2(C)C(O)C(O)C34OC5(C)OC3(C12)C(O)C1(O)C(O)C2(C)CC1(O5)C4(C)C2CC(=O)O` (stereo not given), for which the cytotoxicity call was “inactive”.

As for `COc1cc(C(=O)OCCCN2CCCN(CCOC(=O)c3cc(OC)c(OC)c(OC)c3)CC2)cc(OC)c1OC`, the cytotoxicity call is “inactive”.

For the molecule `CN(C)CC(=O)N1CC2(C1)[C@H](c1ccccc1)[C@H](CO)N2S(C)(=O)=O`, the cytotoxicity call is “inactive”.

In the case of `C[C@@H]1CCCCO[C@@H](CN(C)C(=O)Cc2ccccc2)[C@@H](C)CN([C@H](C)CO)C(=O)c2cc(NC(=O)Nc3ccc4c(c3)OCO4)ccc2O1`, the cytotoxicity call was “inactive”.

Regarding `COc1ccc(S(=O)(=O)N(C)C[C@H]2OCCCC[C@@H](C)Oc3ccc(NC(=O)C4CCCCC4)cc3C(=O)N([C@H](C)CO)C[C@H]2C)cc1`, the cytotoxicity call is “inactive”.

As to `COc1ccc([C@H]2C/C=C\C[C@H](c3cccc(Cl)c3)NC(=O)[C@@H](c3ccccc3)CC(=O)N2)c(OC)c1`, the cytotoxicity call is “inactive”.

Consider `CCCC#Cc1ccc2c(c1)O[C@@H](CN(C)S(=O)(=O)c1cccc(F)c1)[C@H](C)CN([C@H](C)CO)S2(=O)=O`, for which the cytotoxicity call was “inactive”.

Take `CC1=CC(=O)c2ccccc2C1=O`: the cytotoxicity call is “active”.

Turning to `COc1ccc(S(=O)(=O)Nc2ccc3c(c2)CC(=O)N([C@@H](C)CO)C[C@H](C)[C@@H](CN(C)S(=O)(=O)c2ccccc2)O3)cc1`, the cytotoxicity call was “inactive”.

Take `CCN(CC)CCNC(=O)c1cc(Br)c(N)cc1OC`: the cytotoxicity call was “inactive”.

Regarding `C[C@@H]1CN([C@@H](C)CO)C(=O)c2cc(NS(=O)(=O)c3ccccc3)ccc2O[C@@H](C)CCCCO[C@H]1CN(C)C(=O)c1ccccc1`, the cytotoxicity call is “inactive”.

In the case of `COc1ccc(S(=O)(=O)Nc2ccc3c(c2)CC(=O)N([C@@H](C)CO)C[C@H](C)[C@H](CN(C)C)O3)cc1`, the cytotoxicity call was “inactive”.

In the case of `COCC(=O)N(C)C[C@H]1Oc2cc(C#Cc3ccccc3)ccc2S(=O)(=O)N([C@@H](C)CO)C[C@@H]1C`, the cytotoxicity call was “inactive”.

As for `COC(=O)C[C@](O)(CCCC(C)(C)O)C(=O)O[C@@H]1C(OC)=C[C@]23CCCN2CCc2cc4c(cc2[C@H]13)OCO4`, the cytotoxicity call is “active”.

For the molecule `COc1ccccc1-c1cnc2c(c1)C(=O)N([C@H](C)CO)C[C@@H](C)[C@@H](CN(C)C(=O)c1ccncc1)O2`, the cytotoxicity call was “inactive”.

As to `CCOC(=O)c1c(CN2CCN(CCOCCO)CC2)n(-c2ccccc2)c2cc(Br)c(O)cc12`, the cytotoxicity call was “active”.

On to `CC(CN(C)C)CN1c2ccccc2Sc2ccccc21.O=C(O)C(O)C(O)C(=O)O` (stereo not given), for which the cytotoxicity call was “active”.

As to `C[C@H]1CN([C@@H](C)CO)C(=O)c2cccc(NC(=O)NC3CCCCC3)c2O[C@@H]1CN(C)C(=O)Nc1ccc(C(F)(F)F)cc1`, the cytotoxicity call was “inactive”.

As for `C[C@@H]1CN([C@H](C)CO)C(=O)Cc2cc(NS(=O)(=O)c3ccc(F)cc3)ccc2O[C@H]1CN(C)CC1CC1`, the cytotoxicity call is “inactive”.

As for `C[C@H]1CCCCO[C@H](CN(C)Cc2ccc(C(=O)O)cc2)[C@@H](C)CN([C@@H](C)CO)C(=O)c2cc(NS(=O)(=O)c3ccc(Cl)cc3)ccc2O1`, the cytotoxicity call was “inactive”.

On to `Cc1ccc(S(=O)(=O)Nc2ccc3c(c2)CC(=O)N([C@@H](C)CO)C[C@H](C)[C@H](CN(C)S(=O)(=O)c2cccs2)O3)cc1`, for which the cytotoxicity call was “inactive”.

Take `Cc1noc(C)c1NC(=O)N(C)C[C@@H]1Oc2ccc(NC(=O)Nc3ccc(C(F)(F)F)cc3)cc2CC(=O)N([C@H](C)CO)C[C@@H]1C`: the cytotoxicity call is “inactive”.

With `C[C@@H]1CN([C@H](C)CO)C(=O)c2cc(NC(=O)Nc3ccc(F)cc3)ccc2O[C@@H](C)CCCCO[C@H]1CN(C)S(=O)(=O)c1ccc(Cl)cc1`, the cytotoxicity call was “active”.

With `C[C@@H]1CCCCO[C@H](CN(C)S(C)(=O)=O)[C@@H](C)CN([C@H](C)CO)C(=O)c2cc(NC(=O)c3ccncc3)ccc2O1`, the cytotoxicity call is “inactive”.

`C[C@H]1CN([C@@H](C)CO)C(=O)c2cc(C#Cc3ccccc3F)cnc2O[C@@H]1CN(C)S(=O)(=O)c1ccccc1`: the cytotoxicity call is “inactive”.

As for `COc1ccc2c3c([nH]c2c1)[C@@H](CO)N(CC1CCCCC1)C[C@]13CCN(CC1)C(=O)Nc1cccc(c1)F`, the cytotoxicity call was “inactive”.
